This is a sample that favours compounds with a hit; in the whole collection about 13% have one here.
L major viab: reduces viability of Leishmania major promastigotes; inhibition, % at 10 µM; 200,000 tested, 9% active; AID 1063; resazurin fluorescence viability; in the data active = inhibition above about 50%;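 also: promastigotes grown with compound for 44 hours at 28 °C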
RAM inhibit: inhibitors of the yeast RAM network. S. cerevisiae dse1pr::URA3 reporter, 5-FOA growth OD615, 2 d; analog-sensitive cbk1-as2 kinase mutant strain. inhibition, % at 50 µM. 190,000 tested, 1.8% active;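 active = inhibition above a set limit, 3 SD over mean compound inhibition, cut at about 8.4% in these data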;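 also: 0% = DMSO-only wells with no growth and 100% = 10 µM 1-NA-PP1 full growth; inhibition rescues growth on 5-FOA so higher OD means more RAM inhibition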
CHOP inh: blocks CHOP induction under ER stress; AID 2732; CHO-K1 CHOP-promoter luciferase, tunicamycin-induced, 15-18 h; 220,000 tested, 3.8% active; inhibition, % at 10 µM;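 active = compounds that reduced the stress-induced luciferase reporter signal by more than about 70% of percent inhibition, limit read from the data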;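 also: 0% = tunicamycin plus vehicle and 100% = wells without tunicamycin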
WT yeast gro inh: growth inhibition of WT yeast, mitochondrial fusion screen. mitochondrial fusion phenotypic screen, WT strain. 190,000 tested, 2.1% active. inhibition, % at 10 µM. AID 1362; in the data active = inhibition above about 58%; tested in S. cerevisiae
Starred values were filed as active, the others as inactive; x = no result shown.

SMILES	L major viab	RAM inhibit	CHOP inh	WT yeast gro inh
C/C(=N\NC(=O)CNC(=O)C(c1ccccc1)c1ccccc1)c1ccccc1	-8.6	3.8	-2.6	-13.3
N#Cc1cc(-c2ccccc2)nc(Oc2ccc(Cl)cc2)n1	77.2*	6.1	71.2*	-16.4
Cc1ccc(S(=O)(=O)c2c(N)n(CCCO)c3nc4ccccc4nc23)cc1	73.0*	0.7	13.9	-1.3
CN(C)S(=O)(=O)c1cccc(NC(=S)N/N=C/c2cc(Br)ccc2O)c1	x	x	72.3*	x
CCC(C)(C)NC(=O)C(c1ccc(F)cc1)N(Cc1cccs1)C(=O)c1cnccn1 (stereo unspecified)	-6.2	0.2	5.5	-1.1
COc1cc(OC)c(/C=N/NC(=O)c2ccncc2)cc1Br	1.8	0.2	9.7	-2.4
COc1ccccc1-n1c(=O)c(C#N)c(-c2ccc([N+](=O)[O-])cc2)c2cc(C(=O)c3ccccc3O)cnc21	x	x	-4.5	x
Cc1ccc(-n2nnc3c(SCC(=O)NCC4CCCO4)ncnc32)cc1 (stereo unspecified)	85.9*	1.3	-77.6	22.9
CCc1ccc(NC(=O)c2ccc3c(c2)C(=O)N(CCOC)C3Nc2ccc(CC)cc2)cc1 (stereo unspecified)	0.5	2.1	93.7*	-11.4
Cc1ccc(Cn2c(SCCN3CCCCC3)nc3c2c(=O)[nH]c(=O)n3C)cc1	5.6	3.0	15.6	0.1
Cc1ccc(OCCOC(=O)c2sc(=S)n(C)c2C)cc1	-6.4	2.4	44.2	21.7
CCS(=O)(=O)N1CCN(c2ccc(C(=O)NC3C4CC5CC(C4)CC3C5)cc2[N+](=O)[O-])CC1 (stereo unspecified)	51.8*	5.1	29.4	-4.2
COc1cc(/C=N/Nc2nc(N3CCCC3)nc(N3CCCC3)n2)ccc1O	97.0*	0.4	16.6	29.1
COc1ccc(CN(C(=O)CN2C(=O)C(C)Oc3ccccc32)C2CCCC2)c(OC)c1 (stereo unspecified)	33.7	2.2	71.4*	10.0
CCCCNCc1cc(Br)c(OCc2cccs2)c(OC)c1	100.6*	0.9	18.3	0.9
Cc1ccnn1CC(=O)N/N=C/c1ccc2c(c1)OCO2	45.4	1.4	0.1	-4.0
COc1ccc2c(c1)CCC(C)N2S(=O)(=O)c1ccc(C2CNC(=O)C2)cc1 (stereo unspecified)	94.6*	1.7	17.7	3.2
Cc1cc(OCC(=O)NCCCN(C)C)cc(C)c1Br	99.9*	0.7	-14.7	-6.2
CCOc1cc(NC(=O)c2ccccn2)c(OCC)cc1NC(=O)c1cccc(C)c1	-2.9	9.6*	15.5	-8.8
O=C(CN(Cc1ccccc1)S(=O)(=O)c1ccccc1)N/N=C/c1ccc([N+](=O)[O-])cc1	28.1	-0.8	96.0*	28.3
COc1ccc(CC2(CO)CCN(Cc3cccn3-c3ccccn3)CC2)cc1	-0.9	0.1	-2.8	-5.3
Cc1ccc(C(C)(C)C)c(OCCN2CCCC2)c1	4.4	0.7	6.8	10.2
CCOc1cc(CNCc2ccccn2)cc(Cl)c1OC	-0.5	2.0	-5.5	-2.7
CCOC(=O)C1=C(O)/C(=C/c2ccc(OCC(=O)O)c(OCC)c2)SC1=Nc1ccccc1	11.4	10.3*	16.5	-2.7
CCCc1cc(=O)oc2cc(C)cc(O)c12	10.9	1.5	19.5	10.3
SMILES	L major viab	RAM inhibit	CHOP inh	WT yeast gro inh
CCCc1cc2c(=O)c(-c3ccc4c(c3)OCCO4)coc2cc1OC(=O)c1ccco1	-7.8	0.3	4.5	2.3
CNCC(=O)N1CCN(c2ncc(C(F)(F)F)cc2Cl)CC1	71.1*	0.9	5.5	7.8
COc1cc(CC(=O)OCC(=O)Nc2ccc(Cl)c(S(=O)(=O)N(C)C)c2)cc(OC)c1OC	x	x	10.9	x
CCOC(=O)c1ccc(-c2ccc(CO)o2)cc1	-7.1	2.7	-43.2	21.7
Cc1cccc(NC(=O)CSc2nc3nc4c(cc3c(=O)n2-c2ccccc2)CCCC4)c1	31.3	2.7	80.2*	13.4
COc1ccc(-c2csc(N)n2)cc1	7.3	1.5	-9.3	-7.0
O=C(CN1CCCC1)Nc1ccc(OCc2ccccc2)cc1	-2.1	-0.4	14.7	-13.5
Cc1cc(Cl)ccc1OCCCC(=O)NCCCn1ccnc1	4.0	1.6	11.8	-4.7
O=S(=O)(/C=C/c1ccccc1)Nc1cccc(S(=O)(=O)NC2=NCCC2)c1	-9.4	1.1	23.2	-7.5
O=C(NCCCN1CCOCC1)c1ccc(Sc2ccc(F)cc2)c([N+](=O)[O-])c1	100.4*	0.5	30.9	-0.1
COC(=O)CN1C(c2ccc(OC)cc2)=Nc2ccc(Cl)cc2C1c1ccccc1 (stereo unspecified)	44.8	1.8	9.7	57.9
CCn1c(CSc2ncccn2)nnc1SCC(=O)N1CCCCC1	4.1	-0.6	41.9	-0.2
COc1ccc(-c2[nH]ncc2-c2ccc3c(c2)OCCO3)c(O)c1	-0.8	10.1*	68.9	9.1
CCN(CC)c1cccc(OC2=NS(=O)(=O)c3ccccc32)c1	80.1*	0.3	81.2*	12.2
CN1C(=O)NC(c2ccccc2)(C(F)(F)F)S/C1=C(/C#N)c1nnc(N2CCOCC2)n1-c1ccccc1 (stereo unspecified)	-5.0	0.6	13.5	-2.7
CC(=O)c1cccc(NC(=O)C2C(c3ccccc3)C2(Cl)Cl)c1 (stereo unspecified)	33.3	6.4	24.8	36.2
Cc1cccc(-n2cnc(C(=O)NNC(=S)Nc3ccc(Cl)cc3)c2)n1	100.0*	5.2	17.0	5.5
CCCn1nnc(NCc2ccc(OCc3cccs3)c(OC)c2)n1	5.2	0.5	-14.8	-16.3
COc1cc(OC)c(OC)cc1/C=N/NC(=O)c1cc(-c2cccn2C)n[nH]1	2.3	1.5	-1.0	0.3
COc1ccc(CCn2c(N)c(C#N)c3nc4ccccc4nc32)cc1OC	91.4*	6.0	5.3	-3.1
CC(=O)NC1(C(=O)O)CCCC1	x	x	0.4	x
CCOC(=O)c1sc(NC(=O)c2cccc(S(=O)(=O)N3c4ccccc4CC3C)c2)cc1C (stereo unspecified)	61.7*	2.6	4.6	-0.6
N#Cc1nc(COc2ccc(Cl)cc2)oc1NCc1ccc2c(c1)OCO2	75.2*	7.0	73.3*	21.9
O=C(C1=C[C@H](c2coc3ccccc3c2=O)C[C@H](OCCCCO)O1)N1CCN(Cc2ccc3c(c2)OCO3)CC1	0.4	-0.5	33.7	2.9
O=C(CN1CCCC1)NCC12CC3CC(CC(C3)C1)C2	-1.9	1.7	-1.9	-3.2
SMILES	L major viab	RAM inhibit	CHOP inh	WT yeast gro inh
O=C1NC(c2ccc(Cl)cc2)Nc2ccccc21 (stereo unspecified)	-3.7	2.1	-8.3	8.0
COc1ccc(CC(=O)NCCc2ccc(Cl)cc2Cl)cc1	2.8	0.2	5.7	1.7
CCN(CC)CCNC(=O)C12CC3CC(C)(CC(C)(C3)C1)C2	93.9*	-0.6	5.3	-14.1
CCn1c(NC(=S)Nc2ccccc2)nc2ccccc21	84.3*	4.3	-65.6	17.1
CCOC(=O)c1c(C)[nH]c(C(=O)CSc2nc(C)cc(C)n2)c1C	-1.7	-0.6	44.9	-5.6
COc1cccc(CNc2ccc([N+](=O)[O-])c(NCC(=O)O)n2)c1	-9.2	-0.5	4.9	3.2
O=C(NC1CC1)C1=C[C@@H](C2CCCCC2)C[C@@H](OCc2ccc(CO)cc2)O1	98.0*	0.9	20.6	-25.0
Cc1ccc(NC(=O)CSc2nnnn2-c2ccc3c(c2)OCO3)cc1C	-2.4	1.7	92.4*	-16.3
COc1cccc(C2C(C(=O)Nc3nc4ccccc4s3)=C(C)NC3=C2C(=O)CC(C)(C)C3)c1OC (stereo unspecified)	58.3*	2.3	62.5	26.3
OCCNCc1cc(Br)ccc1OCc1ccccc1	4.1	-1.0	6.4	3.0
Cc1cccc(-n2cnc(C(=O)N/N=C\c3ccc(Br)cc3)c2)n1	99.1*	1.6	64.4	-9.4
CN(C)c1nc(/C=C(\C#N)C(N)=O)c(Cl)n1-c1ccc(F)cc1	18.5	-0.4	26.5	5.1

Bioassay records as filed in PubChem BioAssay.
